The values below come from PubChem BioAssay (NCI).

Values joined by “and” are separate entries in the source; they are usually repeats but may differ in a detail not shown here. Equal entries are not always repeated. The panel holds about 83,000 compounds, 20% with a hit somewhere; the sample as a whole holds those more often.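 Note: values are percent growth. 100 is the growth of untreated cells, values between 100 and 0 indicate rising inhibition; between -100 and 0 indicates cell death.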 Active and inactive are the calls of the source. How the source made its calls: active means growth percent below 10; inactive means the rest.

What all share (assay): NCI-60 one-dose screen, 48 h (100 = growth as untreated, 0 = no growth, -100 = all killed)
Settings in all cases: 10 µM unless noted

Assay [1] deals with NCI-H23 lung.
In assay [2] the test system is NCI-H226 lung.
Assay [3] relates to NCI-H322M lung.
For assay [4], the system named is HOP-62 NSCLC.
Assay [5] has as its system HOP-92 NSCLC.
The test system of assay [6] is NCI-H522 lung.
Assay [7] has as its system A549/ATCC NSCLC.
The test system of assay [8] is 786-0 renal.
For assay [9], the system named is COLO 205 colon.
Assay [10] has as its system DU-145 prostate.
Assay [11] relates to K-562 leukemia.
For assay [12], the system named is MALME-3M melanoma.
For assay [13], the system named is MDA-MB-231 breast.
Assay [14] has as its system RXF 393 renal.
Assay [15] deals with SF-268 CNS.
The test system of assay [16] is SF-295 CNS.
Assay [17] relates to SF-539 CNS.
Assay [18] deals with UACC-257 melanoma.
In assay [19] the test system is M14 melanoma.
Assay [20] has as its system NCI-H460 lung.

Turning to `C=C[Se]CC(=O)/C=C/c1ccccc1`, the growth was 70.1% (inactive) in assay [1]; 98% (inactive) in [2]; 6% (active) in [3]; 13% (inactive) in [4]; 104% (inactive) in [5]; 89.2% (inactive) in assay [6]. Also, the growth in [7] was 32.3% (inactive); in [8], 102% (inactive); in assay [9] it was 109% (inactive); in [10], 87.5% (inactive); in [11], 93.9% (inactive); in assay [12], 97.5% (inactive). For the same compound, the growth in [13] is 94.3% (inactive); in assay [14] it was 114% (inactive); in assay [15], 94.8% (inactive); in [16], 3.93% (active); in assay [17] it was 95.2% (inactive); in [18] it was 92.7% (inactive). Also, the growth in assay [19] was 73.5% (inactive).
For `C[N+]12CCC34C5=CC(=O)C(=O)C=C5[N+]5(C)C(=O)CC6OCC=C(C1)C(CC32)C6C45` (stereo unspecified), the growth was 117% (inactive) in assay [1]; 98.6% (inactive) in assay [2]; 98.5% (inactive) in [3]; 102% (inactive) in assay [4]; 105% (inactive) in assay [20]; 106% (inactive) in assay [7]. Moreover, the growth in assay [8] is 112% (inactive); in assay [9], 101% (inactive); in assay [10], 102% (inactive); in assay [11] it was 97.6% (inactive); in assay [12], 99.4% (inactive); in [13], 97.6% (inactive). Besides, the growth in assay [14] was 93.1% (inactive); in [15], 111% (inactive); in [16] it was 93% (inactive); in assay [17], 97.5% (inactive); in assay [18] it was 113% (inactive); in [19], 118% (inactive).
In the case of `CCCCOCCOP(=O)(OCCOCCCC)OCCOCCCC`, the growth in [1] is 101% (inactive); in assay [2] it was 90.6% (inactive); in [3] it was 120% (inactive); in assay [4], 91.6% (inactive); in assay [20], 99.3% (inactive); in assay [5] it was 111% (inactive). For the same compound, the growth in assay [6] is 100% (inactive); in [8] it was 110% (inactive); in assay [9], 105% (inactive); in [10], 115% (inactive); in assay [11], 88.3% (inactive); in [12], 111% (inactive). Besides, the growth in [13] was 99% (inactive); in assay [14], 100% (inactive); in assay [15], 98.5% (inactive); in [16] it was 103% (inactive); in [17], 99.6% (inactive); in assay [19], 106% (inactive).
`N#CC(C#N)=C(C#N)C#N`: the growth in assay [1] was 106% (inactive); in [2], 101% (inactive); in [3] it was 103% (inactive); in [4], 108% (inactive); in assay [20], 106% (inactive); in assay [7], 99.9% (inactive). The growth in assay [8] is 101% (inactive); in assay [9], 114% (inactive); in [10], 110% (inactive); in assay [11] it was 108% (inactive); in assay [12], 108% (inactive); in assay [13], 106% (inactive). In addition, the growth is 111% (inactive) in [14]; 96% (inactive) in assay [15]; 93.7% (inactive) in [17]; 97.8% (inactive) in assay [18]; 102% (inactive) in assay [19].
Take `C=CC1CN2CCC1CC2C(O)c1ccnc2ccccc12` (stereo unspecified): the growth in assay [1] is 24.4% (inactive); in assay [2] it was 112% (inactive); in assay [3] it was 145% (inactive); in assay [4], 121% (inactive); in assay [20], 118% (inactive); in assay [6], 24.2% (inactive). The growth in assay [8] was 108% (inactive); in assay [9], 104% (inactive); in assay [10] it was 111% (inactive); in assay [11], 231% (inactive); in [12], 140% (inactive); in [13], 125% (inactive). The growth is 120% (inactive) in assay [15]; 121% (inactive) in assay [16]; 121% (inactive) in [17]; 158% (inactive) in assay [18]; 133% (inactive) in assay [19].
Turning to `c1ccc2c(c1)O[As](O[As]1Oc3ccccc3O1)O2`, the growth was 43.8% (inactive) in assay [1]; 65.2% (inactive) in [2]; 58.5% (inactive) in assay [3]; 50.6% (inactive) in assay [4]; 54.8% (inactive) in [20]; -12.2% (active) in assay [5]. Besides, the growth in assay [8] is 25.3% (inactive); in assay [9], 50.3% (inactive); in [10], 60.6% (inactive); in [11], 5.83% (active); in assay [12], -7.18% (active); in assay [13] it was 62% (inactive). Moreover, the growth in assay [14] is 42.4% (inactive); in assay [15] it was 19.2% (inactive); in assay [16], 99.3% (inactive); in [17] it was -32.9% (active); in assay [19], 52.2% (inactive).
On to `OCCNC1CCCCC1`, for which the growth was 108% (inactive) in assay [1]; 104% (inactive) in assay [2]; 113% (inactive) in [3]; 99.2% (inactive) in assay [4]; 105% (inactive) in assay [20]; 108% (inactive) in [5]. Further, the growth was 106% (inactive) in assay [7]; 112% (inactive) in assay [9]; 107% (inactive) in assay [10]; 101% (inactive) in assay [11]; 112% (inactive) in assay [12]; 114% (inactive) in [13]. Further, the growth in assay [14] is 118% (inactive); in assay [15] it was 102% (inactive); in [16] it was 111% (inactive); in assay [17] it was 103% (inactive); in assay [18] it was 112% (inactive).
In the case of `O=C(Cc1ccccc1)NC(O)C(Cl)(Cl)Cl` (stereo unspecified), the growth was 102% (inactive) in [1]; 97.2% (inactive) in assay [2]; 122% (inactive) in assay [3]; 110% (inactive) in assay [4]; 123% (inactive) in assay [5]; 105% (inactive) in [6]. The growth was 96.3% (inactive) in assay [7]; 94.7% (inactive) in [8]; 118% (inactive) in assay [9]; 118% (inactive) in assay [10]; 98.3% (inactive) in [11]; 115% (inactive) in assay [12]. In addition, the growth in [13] was 106% (inactive); in assay [14], 105% (inactive); in assay [15] it was 104% (inactive); in [16], 103% (inactive); in assay [17], 108% (inactive); in assay [18], 103% (inactive). The growth in [19] is 101% (inactive).
Take `Clc1ccc(COC(Cn2ccnc2)c2ccc(Cl)cc2Cl)c(Cl)c1` (stereo unspecified): the growth in assay [1] is 40.6% (inactive) and 25.2% (inactive); in [2], 68.3% (inactive) and 75.9% (inactive); in assay [3], 94.1% (inactive) and 85.6% (inactive); in [4], 71.3% (inactive) and 84.9% (inactive); in assay [5] it was -1.54% (active) and 14.5% (inactive); in [6] it was 39% (inactive) and 41.5% (inactive). Further, the growth in assay [7] is 37.3% (inactive) and 12.5% (inactive); in [8], 48.9% (inactive) and 49.6% (inactive); in assay [9] it was 57.2% (inactive) and 57.9% (inactive); in assay [10] it was 76.8% (inactive) and 69.8% (inactive); in assay [11], 25.5% (inactive) and 13.7% (inactive); in [12] it was 56.1% (inactive) and 75.3% (inactive). The growth in assay [13] is 49.5% (inactive) and 66.9% (inactive); in assay [14], 72.1% (inactive) and 10.9% (inactive); in assay [15], 70.2% (inactive) and 77.8% (inactive); in assay [16], 30.4% (inactive) and 51.3% (inactive); in assay [17], 80.4% (inactive) and 70.1% (inactive); in assay [18], 61.2% (inactive) and 48% (inactive). For the same compound, in assay [19], the growth was 29.2% (inactive).
